The supplement of paper PMC3334620
Whole data set: some 33,000 sequences, median “E-score (-0.5 to 0.5)” near -0.043, cut for the highest 2% near 0.37. Many of the other results were omitted from the sample, so the highest values are more common in it than they were.

What follows are sequences tested against T1, Upc2 (UniProt Q12151) (assay: PBM E-score (8-mer binding enrichment) (E-score (-0.5 to 0.5)); higher = stronger / more preferred TF binding). Settings: protein concentration: 200 nM; construct: GST-full length.
T1 sequence: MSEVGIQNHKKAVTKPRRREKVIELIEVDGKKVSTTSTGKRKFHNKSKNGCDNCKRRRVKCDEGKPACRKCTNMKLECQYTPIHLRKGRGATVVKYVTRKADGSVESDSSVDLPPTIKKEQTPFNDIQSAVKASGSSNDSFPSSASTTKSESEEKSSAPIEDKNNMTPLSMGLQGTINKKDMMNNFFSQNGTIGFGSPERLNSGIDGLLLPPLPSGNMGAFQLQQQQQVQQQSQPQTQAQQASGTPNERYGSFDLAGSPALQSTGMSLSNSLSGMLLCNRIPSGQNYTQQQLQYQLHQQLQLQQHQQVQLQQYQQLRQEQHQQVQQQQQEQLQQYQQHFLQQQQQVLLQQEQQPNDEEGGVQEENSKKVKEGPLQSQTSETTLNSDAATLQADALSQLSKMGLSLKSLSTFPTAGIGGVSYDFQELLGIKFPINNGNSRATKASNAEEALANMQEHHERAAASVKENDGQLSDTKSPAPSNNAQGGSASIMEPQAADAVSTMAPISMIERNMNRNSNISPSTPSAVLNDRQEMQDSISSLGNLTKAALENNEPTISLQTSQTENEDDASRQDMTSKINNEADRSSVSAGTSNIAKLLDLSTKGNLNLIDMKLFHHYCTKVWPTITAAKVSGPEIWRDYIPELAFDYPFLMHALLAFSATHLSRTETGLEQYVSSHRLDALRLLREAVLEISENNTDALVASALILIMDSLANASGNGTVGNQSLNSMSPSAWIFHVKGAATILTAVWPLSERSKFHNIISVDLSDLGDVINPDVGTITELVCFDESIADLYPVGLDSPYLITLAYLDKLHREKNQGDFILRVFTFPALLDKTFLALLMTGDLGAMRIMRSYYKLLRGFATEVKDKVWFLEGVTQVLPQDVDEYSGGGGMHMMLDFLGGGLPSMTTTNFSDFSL
Summary of the method: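 Full-length yeast transcription factors or their DNA-binding domains, GST-tagged and expressed with PURExpress, were applied at about 100-200 nM to universal all-10-mer Agilent arrays. These arrays had been made double-stranded by primer extension on fresh or once-stripped slides. Detection used fluorescent anti-GST, normalisation used masliner, and E-scores for ungapped eight-base words pooled with reverse complements came from the Universal PBM Analysis Suite.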

Sequence	PBM E-score
AGCGATTC	0.181
AGTACGAC	0.409
GGCGTTTA	0.378
CTGAGCTA	-0.0866
CGCCTATC	-0.0576
AGCTACTC	-0.129
CGCAAATA	0.0612
AACGTTCG	0.212
AACGAATT	0.378
GCCACATA	-0.153
AAAAACGG	0.117
AACGATGG	0.391
ATGGAGCA	-0.0645
CTAGTGTC	0.0134
CCCATCGG	0.0976
CGGCTGCC	-0.0671
GACAGTGA	-0.0168
AAGCGACT	0.243
GACAACCC	0.0735
CTGGCTCC	-0.252
CGTCGTGA	0.127
CCGTATGC	0.356
CTCGTAAG	0.43
ACCGTTAT	-0.0125
ATATACAA	-0.0498

Sequence	PBM E-score
GCATACAA	-0.0164
CTTGTATC	-0.0734
ATGCAACG	0.113
AACTCCAC	0.00868
ATTACGTG	-0.118
CCGAACCG	0.0623
GATCTTAA	0.159
GAGTAGGC	-0.18
CCGATGGA	0.109
GCCTATAC	0.276
CGTATCAC	0.364
AAAAAGTT	-0.0419
ATAGTATG	0.0124
ATACGGGG	0.411
CAGAAAGA	-0.00388
AAACGAAT	0.451
AGTTCAGC	-0.205
AATGAGCT	-0.163
CGTATAAC	0.478
CACGAGGC	0.116
GATACGTA	0.254
ATACGCAG	0.352
AAAACGAG	0.316
TGTCGGAA	0.0576
GTAATGAC	0.109

Sequence	PBM E-score
ACAGCGGT	-0.15
CTACGAGA	0.359
CAGTTTAG	-0.0566
ACGTACCA	0.255
CCGTACCC	0.379
GAGCAGCA	-0.098
ATTGGAAC	-0.0244
AATACGTA	0.196
GCATACGA	0.47
AGTTCCGC	0.0626
TCCGACCA	0.0761
CCGACACC	0.0358
CTTACGAA	0.399
AGCAAGAG	-0.203
TAATACCA	-0.0667
AAAATGGC	-0.0658
AGTCGTGC	-0.127
ACGAGATG	0.38
CGACCAGA	0.0386
CTATACGC	0.458
CATGAGGC	-0.218
GCATCGGA	-0.0207
ACCGTAAT	0.0464
CGTTACAA	0.0563
AGTACACC	0.0771

Sequence	PBM E-score
ATACGGTA	0.406
GACCCCAA	-0.0347
AACGAGAT	0.417
GATGATAC	0.0998
GCACGTTA	0.182
TCATACCA	-0.0495
ACCATCTG	-0.225
AACGAGGC	0.444
AGTATGAG	-0.125
ACCACCTG	-0.0336
GTTACGAA	0.409
CAACGAGG	0.278
AGCAAGGA	-0.0783
CTGGTACA	-0.0228
AATCGTCT	0.0582
ACAAACGA	0.466
CGGGATAC	0.18
ACCATACC	-0.0989
AAGAACGA	0.408
GCTTACAA	-0.0171
ATTGGACA	-0.0219
CGCCTTAC	0.155
ATATACCG	0.194
AAGCGATA	0.205
GGTGTGGA	0.00988

Sequence	PBM E-score
CGTACCCC	0.391
CTCTATAC	0.397
AGTATGGA	-0.128
AAAACGAC	0.375
CGTATCAA	0.37
CATTTACC	-0.152
GCTGTGTA	0.00184
CGCTACAG	-0.105
CCTAAACG	0.472
CAGCACGG	-0.256
TCGTAAAA	0.481
AAATGCAG	-0.0984
AAACGGAC	0.337
GTGTCGCA	0.0927
AGGACACT	-0.364
CATACGAC	0.466
GACGAGTA	0.104
CAGTGTCC	-0.141
CAAAACGA	0.31
GAACGGGC	0.291
AATAAACA	0.0907
AGTTTACC	0.0436
ATGTACCG	-0.03
TATCGTGA	0.0236
CGTATACA	0.474

Sequence	PBM E-score
CCATTCTA	-0.068
CATAATCC	-0.0711
AGGAGCCT	-0.12
GGGTCGGA	0.0691
GATCTCTA	-0.0508
AAGAATCT	-0.148
AAAACGAA	0.283
ATCGCTTA	0.364
GACGTTCA	0.0943
CAACGACG	0.296
ACCGTCGC	0.233
ATGCGTGC	0.03
CGAAACAA	0.188
AGTGAGTC	-0.211
CGATCGAA	0.24
CGTTTGGA	0.428
ATAACGAT	0.144
AAGACCCT	-0.239
CGTTAACG	0.422
AGACGAAA	0.196
ACGTATTG	0.209
CTTTAAAG	-0.114
AATACGAT	0.395
CTGCGACC	-0.164
GTCTCACA	-0.0791

Sequence	PBM E-score
CGTACAAA	0.421
ACGTACAC	0.297
CTGAACGC	0.121
GAAATATA	0.127
GTGGGTCA	-0.327
AGAACGTG	-0.00321
CCGTAAGA	0.21
AGGCGTGC	-0.0583
CCTTCGTC	0.00619
ATTCTAAC	-0.125
CAGTACGA	0.411
AACGATCA	0.379
CACTGAGA	-0.0162
CATCTTGG	-0.305
ACGACGAG	0.367
ATAGAACG	0.253
CTCCGTAA	0.285
CTGGGTGC	-0.106
CCGGGCTA	-0.18
AGATTCTC	-0.0164
CGCTGCAC	-0.0173
TACTCAGA	-0.0518
CGTTCCGA	0.361
AAGGTACT	0.00877
CCGTACCG	0.389
